# Data published in PubChem BioAssay (EPA / NIEHS).
# Results filed as inconclusive are left out. Active and inactive are the calls of the source. The calls were made as follows: active = hit-call score of the fitted dose curve at least 0.9, where 1 is the maximum; inconclusive = response in the unintended direction; inactive = score below 0.9.
# Molecular target: Bile acid receptor (Homo sapiens) (UniProt Q96RI1)
# Assay: OT_FXR_FXRSRC1_0480: Odyssey Thera (OT) 8-hour HEK293T Protein-Complementation Assay for Farnesoid X receptor/SRC-1 Co-activator (AID 2283383)
# Description: OT_FXR_FXRSRC1_0480 is a cell-based assay that uses HEK293T, a human kidney cell line, with measurements taken at 8 hours after chemical dosing in a 384-well plate.OT_FXR_FXRSRC1_0480 is one of one assay component(s) measured or calculated from the OT_FXR_FXRSRC1_0480 assay. It is designed to make measurements of protein fragment complementation, a form of binding reporter, as detected with fluorescence intensity signals by Protein-fragment Complementation technology.Data from the assay component OT_FXR_FXRSRC1_0480 was analyzed into 1 assay endpoint. This assay endpoint, OT_FXR_FXRSRC1_0480, was analyzed in the positive analysis fitting direction relative to DMSO as the negative control and baseline of activity. Using a type of binding reporter, measures of receptor for gain-of-signal activity can be used to understand the binding at the pathway-level as they relate to the gene NR1H4. Furthermore, this assay endpoint can be referred to as a primary readout, because the performed assay has only produced 1 assay endpoint. To generalize the intended target to other relatable targets, this assay endpoint is annotated to the nuclear receptor intended target family, where the subfamily is non-steroidal.
# Protein-fragment complementation assay, or PCA, is a method for the identification and quantification of protein-protein interactions. In the PCA, the proteins of interest ("bait" and "prey") are each covalently linked to fragments of a third protein (e.g. DHFR, which acts as a "reporter"). Interaction between the bait and the prey proteins brings the fragments of the reporter protein in close proximity to allow them to form a functional reporter protein whose activity can be measured.
# Bile acid receptor (Homo sapiens), sequence (Q96RI1 whole entry, looked up): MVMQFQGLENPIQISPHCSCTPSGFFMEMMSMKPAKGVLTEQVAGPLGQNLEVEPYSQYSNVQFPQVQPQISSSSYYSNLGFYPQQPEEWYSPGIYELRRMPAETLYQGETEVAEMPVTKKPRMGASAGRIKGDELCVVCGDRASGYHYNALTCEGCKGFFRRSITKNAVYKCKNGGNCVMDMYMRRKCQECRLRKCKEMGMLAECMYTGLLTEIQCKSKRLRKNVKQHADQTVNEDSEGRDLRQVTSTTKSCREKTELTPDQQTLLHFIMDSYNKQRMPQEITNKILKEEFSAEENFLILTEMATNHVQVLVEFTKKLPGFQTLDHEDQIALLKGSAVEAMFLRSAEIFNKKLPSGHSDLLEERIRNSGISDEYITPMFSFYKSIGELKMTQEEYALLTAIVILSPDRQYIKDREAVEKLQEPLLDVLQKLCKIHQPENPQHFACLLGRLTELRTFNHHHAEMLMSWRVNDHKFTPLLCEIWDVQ
SMILES,outcome,AC50
COc1cc(OC)nc(NC(=O)NS(=O)(=O)c2ncccc2OCC(F)(F)F)n1,inactive,–
CCCCOCN(C(=O)CCl)c1c(CC)cccc1CC,–,50 µM (active)
CC(C)=CC1C(C(=O)OCc2coc(Cc3ccccc3)c2)C1(C)C (stereo unspecified),–,39.6 µM (active)
COP(=S)(OC)Oc1ccc([N+](=O)[O-])c(C)c1,–,21.3 µM (active)
COCC(=O)N(c1c(C)cccc1C)C(C)C(=O)OC (stereo unspecified),inactive,–
COCC(C)N(C(=O)CCl)c1c(C)csc1C (stereo unspecified),inactive,–
CCOc1cc(C(C)(C)C)ccc1C1COC(c2c(F)cccc2F)=N1 (stereo unspecified),–,1.27 µM (active)
CCN(CC)C(=O)C(C)Oc1cccc2ccccc12 (stereo unspecified),–,32.6 µM (active)
CC1(C)C(C(=O)OC(C#N)c2cccc(Oc3ccccc3)c2)C1(C)C (stereo unspecified),–,2.05 µM (active)
Clc1cccc(C(Cl)(Cl)Cl)n1,inactive,–
O=P(O)(O)CCCl,inactive,–
COC(=O)NC(=S)Nc1ccccc1NC(=S)NC(=O)OC,inactive,–
O=C(O)c1c(Cl)ccc2cc(Cl)cnc12,inactive,–
CN=C=S,inactive,–
CO/N=C(/C1=NOCCO1)c1ccccc1Oc1ncnc(Oc2ccccc2Cl)c1F,–,12.4 µM (active)
CCNC(=O)NC(=O)C(C#N)=NOC,inactive,–
CCCCC(O)(Cn1cncn1)c1ccc(Cl)cc1Cl (stereo unspecified),inactive,–
COc1ccc(-c2ccccc2)cc1NNC(=O)OC(C)C,inactive,–
Cc1c(COC(=O)[C@@H]2[C@H](/C=C(\Cl)C(F)(F)F)C2(C)C)cccc1-c1ccccc1,inactive,–
CS(=O)(=O)c1ccc(C(=O)C2C(=O)CCCC2=O)c([N+](=O)[O-])c1,inactive,–
CCC(C)n1c(=O)[nH]c(C)c(Br)c1=O (stereo unspecified),inactive,–
